# Measured values published in PubChem BioAssay AID556 (SRMLSC, 2006).
# Among all 65,000 compounds or so, about 320 (0.49%) were called active.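 The calls were made as follows: active = the 320 compounds with the highest percent inhibition in the single-dose primary screen, excluding strongly autofluorescent ones (cut at about 32% in these data); inactive = the rest, inconclusive results apart.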 This excerpt belongs to a sample that is enriched for actives.
# Tested on: diphosphomevalonate decarboxylase (Streptococcus pneumoniae D39)
# Assay: diphosphomevalonate decarboxylase activity blockers – biochemical, PK/LDH-coupled NADH fluorescence, primary screen (AID 556);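 as to inhibition: kinetic rate of NADH fluorescence loss reporting ADP formed by the decarboxylase; 0% = full reaction rate with carrier and 100% = no-substrate background rate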
# Settings: purified DPM-DC, at 10 µM
# [1] = stronger effect = higher value unless noted
# [2] = measured here: pilot screen trials, stronger effect = higher value
smiles,measurement,setting,value
C=CCNC(=O)c1ccc(C)c(Br)c1,inhibition,[1],inactive
CCN(CC)CCNC(=O)C1c2ccccc2C(=O)N(C)C1c1cn(C)c2ccccc12 (stereo not drawn),inhibition,[1],inactive
COc1ccccc1CNCc1cccs1,inhibition,[1],inactive
COC(=O)c1cc(C(=O)CSc2nc(C)cc(C)n2)ccc1O,inhibition,[1],inactive
CCOC(=O)Cc1csc(NC(=O)CN(C)S(=O)(=O)c2ccc3c(c2)CCC(=O)N3)n1,inhibition,[1],"0% [measured here: pilot screen trials, stronger effect = higher value]"
same,outcome,[1],inactive
COc1ccc(OC)c(CNC(=O)CCc2nc(-c3cccs3)no2)c1,inhibition,[1],inactive
Cc1nnc(SCCCn2c(N3CCCCC3)nc3c2c(=O)[nH]c(=O)n3C)s1,inhibition,[1],"1% [measured here: pilot screen trials, stronger effect = higher value]"
same,outcome,[1],inactive
Cc1ccc(C(=O)OCC(=O)NCc2ccc3c(c2)OCO3)s1,inhibition,[1],14% (inactive)
CCCn1cc(SCC(N)=O)c2ccccc21,inhibition,[1],"0% [measured here: pilot screen trials, stronger effect = higher value]"
same,outcome,[1],inactive
C=CCn1c(=O)c2ccccc2n2c(SCC(=O)N3CCCc4ccccc43)nnc12,inhibition,[1],inactive
CCCn1c(=O)c2ccccc2n2c(SCC(=O)/C(C#N)=C(\C)N)nnc12,inhibition,[1],34% (active)
COC(=O)c1ccccc1NC(=O)CN(Cc1ccccc1)S(C)(=O)=O,inhibition,[1],5% (inactive)
CC(=O)c1ccc(N2C(=NC(=O)C(C)C)SC3CS(=O)(=O)CC32)cc1 (stereo not drawn),inhibition,[1],14% (inactive)
CCOCCN(C=O)c1cccc(OC)c1,inhibition,[1],inactive
COc1ccc(-c2ccnc(SCC(=O)N3CCOCC3)n2)cc1,inhibition,[1],inactive
COc1cc(NS(=O)(=O)c2ccc(NC(C)=O)cc2)cc(OC)c1,inhibition,[1],inactive
CCC(=O)Nc1sc(C(=O)N2CCCCC2)c(C)c1C#N,inhibition,[1],inactive
O=C(CNC(=O)c1ccco1)OCC(=O)c1ccccc1,inhibition,[1],14% (inactive)
Cc1ccc2nc(NC(=O)C3CCN(S(=O)(=O)c4ccc5c(c4)oc(=O)n5C)CC3)sc2c1,inhibition,[1],inactive
CCS(=O)(=O)n1nc(-c2ccc(OC)cc2)nc1SC,inhibition,[1],inactive
Cn1c(SCC(=O)N2CCOCC2)nnc1-c1ccc(NC(=O)c2ccccc2F)cc1,inhibition,[1],100% (active)
Cc1ccccc1C(=O)Nc1cccc(-c2nnc(SCC(=O)O)n2C)c1,inhibition,[1],3% (inactive)
Cn1c(SCC(=O)Nc2cccc(O)c2)nnc1-c1ccc(S(=O)(=O)N2CCOCC2)cc1,inhibition,[1],inactive
O=C1OC(NC(=O)c2ccccc2)C(N2CCOCC2)=C1Cl (stereo not drawn),inhibition,[1],9% (inactive)
CCOc1ccc(-n2c(SC(C)C(=O)OC)nc3c(c2=O)SCC3)cc1 (stereo not drawn),inhibition,[1],1% (inactive)
O=C(NCc1ccccn1)c1cnc2sccn2c1=O,inhibition,[1],27% (inactive)
CC(C)Cc1cc(C(=O)Nc2cc(Br)ccc2O)no1,inhibition,[1],inactive
CCCC(C)n1[nH]c(=O)c2c(C)cc(C)nc21 (stereo not drawn),inhibition,[1],inactive
Cc1nnc(SCC(=O)N(C(C)C)C(C)C)nc1C,inhibition,stronger effect = higher value,4% (inactive)
same,inhibition,[2],0%
CC(C)(C)c1ccc(NC(=O)NCc2ccco2)cc1,inhibition,[1],inactive
CCCn1c(SCC(=O)c2ccc3c(c2)OCCO3)nnc1C(C)C,inhibition,[1],4% (inactive)
CS(=O)(=O)N1CCN(C(=O)Cc2ccccc2)CC1,inhibition,[1],inactive
CC1(C)Cc2cccc(OCC(=O)Nc3nccs3)c2O1,inhibition,[1],inactive
CCOC(=O)C1CCCN(C(=O)c2sc3nc(C)nc(N4CCOCC4)c3c2C)C1 (stereo not drawn),inhibition,[1],inactive
O=C(CN1CCN(c2ccccn2)CC1)NCc1cccs1,inhibition,[1],inactive
CC(C)COC(=O)C1C2C=CC3(CN(C(C)c4ccc(Br)cc4)C(=O)C13)O2 (stereo not drawn),inhibition,stronger effect = higher value,22% (inactive)
same,inhibition,[2],0%
CCOC(=O)N1CCC(O)(c2cc(C)c(C)cc2C)CC1,inhibition,[1],"0.5% [measured here: pilot screen trials, stronger effect = higher value]"
same,outcome,[1],inactive
O=C(C1=C(O)C(=O)N(c2ncccn2)C1c1cccs1)c1ccco1 (stereo not drawn),inhibition,[1],1% (inactive)
Cc1[nH]c2ccc(S(N)(=O)=O)cc2c1C,inhibition,[1],inactive
CCN(CC)c1ccc(C(=O)OCC(=O)c2ccco2)cc1,inhibition,[1],inactive
Cc1ccc(S(=O)(=O)N2CC(=O)Nc3ccccc32)cc1C,inhibition,[1],inactive
Cc1nc(NC(=O)C23CCC(C)(C(=O)O2)C3(C)C)sc1C (stereo not drawn),inhibition,stronger effect = higher value,6% (inactive)
same,inhibition,[2],2%
Cc1noc(C)c1C(=O)OCC(=O)/C=C1\N(C)c2ccccc2C1(C)C,inhibition,[1],inactive
CCOC(=O)CN1CC23C=CC(O2)C(C(=O)Nc2ccc(F)cc2)C3C1=O (stereo not drawn),inhibition,[1],inactive
CCOCCOC(=O)C1=C(C)N(C)C(=O)NC1c1ccccc1F (stereo not drawn),inhibition,[1],inactive
Cc1c(C(=O)NCCN2CCOCC2)sc2nc(-c3ccc(F)cc3)cn12,inhibition,[1],9% (inactive)
Cc1c(C(=O)N2CC(C)OC(C)C2)sc2nc(-c3ccccc3)cn12 (stereo not drawn),inhibition,[1],inactive
Cc1c(C(=O)NCC2CCCO2)sc2nc(-c3ccccc3)cn12 (stereo not drawn),inhibition,[1],35% (active)
C=CCn1c(C2CC(=O)N(c3ccc(C)cc3)C2)nc2ccccc21 (stereo not drawn),inhibition,[1],inactive
O=C(CSc1nc2cc3c(cc2c(=O)n1CCC1=CCCCC1)OCO3)NCc1ccco1,inhibition,[1],inactive
CCNS(=O)(=O)c1ccc(NC(=O)Nc2cccc(C(F)(F)F)c2)cc1,inhibition,[1],inactive
CCCCOc1ccc(C(C)(O)CCN2CCOCC2)cc1 (stereo not drawn),inhibition,[1],inactive
CC1(C)Oc2ccc(C(=O)N3CCOCC3)cc2N(CC(=O)Nc2ccccc2)C1=O,inhibition,[1],inactive
CCCCNc1nc2ccccc2nc1NS(=O)(=O)c1cccs1,inhibition,[1],2% (inactive)
Cc1ccc(CN2C(=O)CCC2C(=O)NCCCN2CCCCC2C)cc1 (stereo not drawn),inhibition,[1],inactive
Cn1c(SCc2nc3ccccc3s2)nnc1-c1ccc2c(c1)OCO2,inhibition,[1],inactive
Cc1cccc(N2CCN(C(=O)C3CCN(S(=O)(=O)c4cnc[nH]4)CC3)CC2)c1C,inhibition,[1],inactive
CCCCCCOC(=O)NCC(O)c1ccccc1 (stereo not drawn),inhibition,[1],inactive
Cc1nc(NCCN)c(C#N)c2c1COC(C)(C)C2,inhibition,[1],32% (active)
Cc1nc(NCc2ccccc2)c(C(N)=O)c2c1COC(C)(C)C2,inhibition,[1],24% (inactive)
Cn1c(=O)c(=O)n(C)c2cc(S(=O)(=O)NCCc3ccccc3)ccc21,inhibition,[1],inactive
Cc1ccc(S(=O)(=O)NCCN2CCOCC2)cc1C,inhibition,stronger effect = higher value,80% (active)
same,inhibition,[2],0%
Cc1cc(C)c(S(=O)(=O)NCCCN2CCOCC2)cc1Br,inhibition,[1],inactive
COCCNC(=O)CN1C(=O)CSc2ncccc21,inhibition,[1],"0% [measured here: pilot screen trials, stronger effect = higher value]"
same,outcome,[1],inactive
